Consider 36 compounds from paper PMC5540273 (PLoS ONE, 2017).
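Further: KINOMEscan kinase panel screen.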

The subject of one experiment is JAK1(JH2domain-pseudokinase). The following applies: concentration: 1 μM, replicates: in singlicate; n = 1.
As for `COc1ccc(-c2cc3c(C)nc(N)nc3n([C@H]3CC[C@H](O)CC3)c2=O)cn1`, the “%Inh” value was found to be 0%.

As for `CCC(=O)c1c(-c2ccccc2)c2cc(Cl)ccc2c(=O)n1Cc1ccc(C(=O)O)cc1`, the “%Inh” value is recorded as 0%.

Regarding `O=C(NCc1cccs1)c1cc(C(=O)c2c(Cl)cccc2Cl)c[nH]1` [GW823670], the “%Inh” value stood at 5%.

As for `COc1cccc(C2=C(N(C)c3ccccc3)C(=O)NC2=O)c1` [SB-334865], the “%Inh” value came to 0%.

Regarding `CC(C)(C)c1ccc(C(=O)Nc2cn3cc(-c4ccccc4)ccc3n2)cc1`, the “%Inh” value was determined as 42%.

For the compound `CCC(=O)c1c(-c2ccccc2)c2cc(Cl)ccc2c(=O)n1Cc1cc(S(C)(=O)=O)n(CC(F)F)n1`, the “%Inh” value is listed as 0%.

Turning to `CCC(=O)c1c(-c2ccccc2)c2cc(Cl)ccc2c(=O)n1Cc1cc(S(C)(=O)=O)n(CCC(C)(C)O)n1`, the “%Inh” value is on record as 0%.

Consider `COc1cc2nccc(Nc3ccc(OCc4ccc(NC(C)=O)cc4)cc3)c2cc1OC.Cl` [GW440135], for which the “%Inh” value was 0%.

On to `COc1cc2nccc(Nc3cccc(Oc4ccccc4)c3)c2cc1OC.Cl` [GW284543], for which the “%Inh” value is 1%.

Regarding `Cl.c1ccc(Cn2cnc3cc(Nc4ncnc5ccccc45)ccc32)cc1` [GW272142], the “%Inh” value was 0%.

On to `O=C(NCCNc1ccnc(Nc2ccc(F)cc2)n1)Nc1ccc2c(c1)OCO2` [GSK1379882], for which the “%Inh” value is 3%.

For `Nc1ncnc2c1ncn2-c1ccc(Cl)cc1` [AH2635], the “%Inh” value was 0%.

Take `COc1cc(Nc2nccc(N3CCC(NC(=O)C(C)c4ccc(Cl)cc4)C3)n2)cc(OC)c1OC` (stereo not drawn) [GSK1379757]: the “%Inh” value is listed as 0%.

In the case of `Cc1c(Cn2c(C)nn3c(=O)cc(N4CCO[C@H](C)C4)nc23)cccc1C(F)(F)F` [GSK2373690], the “%Inh” value came to 0%.

Turning to `CCc1nc(-c2cccc(C)c2)c(-c2ccncc2)s1`, the “%Inh” value is 41%.

Take `Cc1nnc(-c2ccc(C)c(-c3ccc(C(=O)O)cc3)c2)o1` [GW608005]: the “%Inh” value was determined as 0%.

As for `CCC(=O)c1c(-c2ccccc2)c2cc(Cl)ccc2c(=O)n1Cc1cc(C(=O)NC2CC2)n(C)n1`, the “%Inh” value stood at 3%.

As to `Nc1nc(-c2ccccc2F)c(-c2ccnc3ccccc23)s1` [GW560459], the “%Inh” value is listed as 0%.

Take `Cc1nnc(-c2ccc3ncn(-c4ccc(S(C)=O)cc4)c3c2)o1` (stereo not drawn): the “%Inh” value was 28%.

With `CCS(=O)(=O)c1ccc(OC)c(Nc2ncc(-c3ccc(F)cc3)o2)c1.Cl` [GW591947], the “%Inh” value came out at 0%.

Regarding `CCS(=O)c1ccc(-c2coc3ccc(-c4nnc(C)o4)cc23)cc1` (stereo not drawn), the “%Inh” value is 20%.

Take `Nc1n[nH]c2nnc(-c3ccccc3)c(-c3ccccc3)c12` [GW554060]: the “%Inh” value amounted to 0%.

Consider `O=C(Nc1n[nH]c2nc(-c3ccccc3)c(Cl)cc12)C1CC1` [SB-734909], for which the “%Inh” value is 22%.

On to `COC(=O)c1c(-c2ccccc2)c2cc(Br)ccc2c(=O)n1Cc1ccc(S(C)(=O)=O)cc1`, for which the “%Inh” value is 0%.

For the compound `Cc1ccc(Oc2ccc(Nc3ncnc4cc[nH]c34)cc2C)cn1`, the “%Inh” value is on record as 24%.

`O=C(Nc1n[nH]c2nc(-c3ccccc3)c(Br)cc12)C1CC1` [SB-708998]: the “%Inh” value is listed as 0%.

With `CN(C)c1cc(-c2ccc3c(N)n[nH]c3c2)nc(N)n1` [GSK2219329], the “%Inh” value is recorded as 7%.

Take `COc1ccc(-n2cnc3c(N)ncnc32)cc1` [SKF-97236]: the “%Inh” value worked out at 68%.

With `CCCC(=O)Nc1n[nH]c2ncc(-c3cccc4ccccc34)cc12` [SB-642057], the “%Inh” value is given as 0%.

`FC(F)(F)c1ccc(-c2ncn(CCCN3CCOCC3)c2-c2ccncc2)cc1` [SB-217780]: the “%Inh” value was found to be 0%.

`Cn1c(=O)c(F)c(Nc2ccc(I)cc2F)c2c(=O)n(OC[C@H](O)CO)cnc21`: the “%Inh” value was 14%.

Consider `COc1ccc(Nc2nccc(N3CCC(NS(=O)(=O)c4ccc(NC(C)=O)cc4)C3)n2)cc1` (stereo not drawn) [GSK1379729], for which the “%Inh” value was 0%.

`Cl.NS(=O)(=O)c1cccc(Nc2cc(-c3ccc(F)cc3)n[nH]2)c1` [GW824645]: the “%Inh” value is given as 23%.

Turning to `OCCCNc1nccc(-c2c(-c3cccc(C(F)(F)F)c3)nn3cc(C(F)(F)F)ccc23)n1` [GW630813], the “%Inh” value was determined as 0%.

As to `CCc1ccc(-c2ccc3c(c2)-c2nn(C)cc2S(=O)(=O)N3C)cc1`, the “%Inh” value is on record as 10%.

Consider `COc1ccc(-c2coc3ccc(-c4nnc(SCc5cccc(C#N)c5)o4)cc23)cc1`, for which the “%Inh” value is 36%.

The next experiment deals with JAK2(JH1domain-catalytic). The following applies: concentration: 1 μM, replicates: in singlicate; n = 1.
Turning to `COc1ccc(-c2cc3c(C)nc(N)nc3n([C@H]3CC[C@H](O)CC3)c2=O)cn1`, the “%Inh” value was determined as 0%.

For the compound `CCC(=O)c1c(-c2ccccc2)c2cc(Cl)ccc2c(=O)n1Cc1ccc(C(=O)O)cc1`, the “%Inh” value was 0%.

On to `O=C(NCc1cccs1)c1cc(C(=O)c2c(Cl)cccc2Cl)c[nH]1` [GW823670], for which the “%Inh” value was 0%.

As to `COc1cccc(C2=C(N(C)c3ccccc3)C(=O)NC2=O)c1` [SB-334865], the “%Inh” value is 0%.

Regarding `CC(C)(C)c1ccc(C(=O)Nc2cn3cc(-c4ccccc4)ccc3n2)cc1`, the “%Inh” value amounted to 0%.

For the compound `CCC(=O)c1c(-c2ccccc2)c2cc(Cl)ccc2c(=O)n1Cc1cc(S(C)(=O)=O)n(CC(F)F)n1`, the “%Inh” value stood at 0%.

`CCC(=O)c1c(-c2ccccc2)c2cc(Cl)ccc2c(=O)n1Cc1cc(S(C)(=O)=O)n(CCC(C)(C)O)n1`: the “%Inh” value is given as 0%.

Regarding `COc1cc2nccc(Nc3ccc(OCc4ccc(NC(C)=O)cc4)cc3)c2cc1OC.Cl` [GW440135], the “%Inh” value is 0%.

As to `COc1cc2nccc(Nc3cccc(Oc4ccccc4)c3)c2cc1OC.Cl` [GW284543], the “%Inh” value amounted to 0%.

For `Cl.c1ccc(Cn2cnc3cc(Nc4ncnc5ccccc45)ccc32)cc1` [GW272142], the “%Inh” value was found to be 0%.

Regarding `O=C(NCCNc1ccnc(Nc2ccc(F)cc2)n1)Nc1ccc2c(c1)OCO2` [GSK1379882], the “%Inh” value was determined as 100%.

With `Nc1ncnc2c1ncn2-c1ccc(Cl)cc1` [AH2635], the “%Inh” value came out at 4%.

`COc1cc(Nc2nccc(N3CCC(NC(=O)C(C)c4ccc(Cl)cc4)C3)n2)cc(OC)c1OC` (stereo not drawn) [GSK1379757]: the “%Inh” value amounted to 86%.

Consider `Cc1c(Cn2c(C)nn3c(=O)cc(N4CCO[C@H](C)C4)nc23)cccc1C(F)(F)F` [GSK2373690], for which the “%Inh” value was 14%.

Take `CCc1nc(-c2cccc(C)c2)c(-c2ccncc2)s1`: the “%Inh” value was determined as 1%.

For the compound `Cc1nnc(-c2ccc(C)c(-c3ccc(C(=O)O)cc3)c2)o1` [GW608005], the “%Inh” value is on record as 24%.

For the compound `CCC(=O)c1c(-c2ccccc2)c2cc(Cl)ccc2c(=O)n1Cc1cc(C(=O)NC2CC2)n(C)n1`, the “%Inh” value came out at 0%.

As for `Nc1nc(-c2ccccc2F)c(-c2ccnc3ccccc23)s1` [GW560459], the “%Inh” value is 9%.

For the compound `Cc1nnc(-c2ccc3ncn(-c4ccc(S(C)=O)cc4)c3c2)o1` (stereo not drawn), the “%Inh” value is 0%.

Regarding `CCS(=O)(=O)c1ccc(OC)c(Nc2ncc(-c3ccc(F)cc3)o2)c1.Cl` [GW591947], the “%Inh” value is 8%.

Turning to `CCS(=O)c1ccc(-c2coc3ccc(-c4nnc(C)o4)cc23)cc1` (stereo not drawn), the “%Inh” value turned out to be 23%.

With `Nc1n[nH]c2nnc(-c3ccccc3)c(-c3ccccc3)c12` [GW554060], the “%Inh” value was found to be 10%.

In the case of `O=C(Nc1n[nH]c2nc(-c3ccccc3)c(Cl)cc12)C1CC1` [SB-734909], the “%Inh” value amounted to 13%.

Consider `COC(=O)c1c(-c2ccccc2)c2cc(Br)ccc2c(=O)n1Cc1ccc(S(C)(=O)=O)cc1`, for which the “%Inh” value was determined as 6%.

For `Cc1ccc(Oc2ccc(Nc3ncnc4cc[nH]c34)cc2C)cn1`, the “%Inh” value worked out at 18%.

In the case of `O=C(Nc1n[nH]c2nc(-c3ccccc3)c(Br)cc12)C1CC1` [SB-708998], the “%Inh” value amounted to 18%.

Take `CN(C)c1cc(-c2ccc3c(N)n[nH]c3c2)nc(N)n1` [GSK2219329]: the “%Inh” value is 0%.

With `COc1ccc(-n2cnc3c(N)ncnc32)cc1` [SKF-97236], the “%Inh” value came to 31%.

Take `CCCC(=O)Nc1n[nH]c2ncc(-c3cccc4ccccc34)cc12` [SB-642057]: the “%Inh” value is given as 0%.

Take `FC(F)(F)c1ccc(-c2ncn(CCCN3CCOCC3)c2-c2ccncc2)cc1` [SB-217780]: the “%Inh” value stood at 27%.

As for `Cn1c(=O)c(F)c(Nc2ccc(I)cc2F)c2c(=O)n(OC[C@H](O)CO)cnc21`, the “%Inh” value was 9%.

On to `COc1ccc(Nc2nccc(N3CCC(NS(=O)(=O)c4ccc(NC(C)=O)cc4)C3)n2)cc1` (stereo not drawn) [GSK1379729], for which the “%Inh” value is on record as 95.6%.

In the case of `Cl.NS(=O)(=O)c1cccc(Nc2cc(-c3ccc(F)cc3)n[nH]2)c1` [GW824645], the “%Inh” value came to 48%.

With `OCCCNc1nccc(-c2c(-c3cccc(C(F)(F)F)c3)nn3cc(C(F)(F)F)ccc23)n1` [GW630813], the “%Inh” value turned out to be 0%.

With `CCc1ccc(-c2ccc3c(c2)-c2nn(C)cc2S(=O)(=O)N3C)cc1`, the “%Inh” value is on record as 0%.

Regarding `COc1ccc(-c2coc3ccc(-c4nnc(SCc5cccc(C#N)c5)o4)cc23)cc1`, the “%Inh” value is 12%.
